The record followed here is the supplement of paper PMC10105736.

Common to all, as to assay: MAPPIT interaction score (arbitrary units); higher = stronger binary interaction signal, active = hit call of the paper
For one assay, the target named is MAPk-Ak2. Conditions: MAPPIT configuration: N-N; pair source set: Curagen_high_conf;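 active = MAPPIT score above the 99th percentile of random reference set scores in the same batch; inactive = at or below it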.
For another assay, the target named is Lac. The following applies: pair source set: Lit-BM-16.
Another assay concerns the target Lmpt. Conditions: MAPPIT configuration: N-N; pair source set: Curagen_low_conf.
A further assay has as its target Pen. Conditions: MAPPIT configuration: N-N; pair source set: Finley_Y2H.
In the next assay the target is lwr. The following applies: MAPPIT configuration: N-N; pair source set: screen_1.
The next assay addresses LRR. The following applies: pair source set: RRS.
The next assay concerns the target Jupiter. The following applies: MAPPIT configuration: N-N; pair source set: DPIM.
The target of a further assay is MED15. Conditions: MAPPIT configuration: N-N; pair source set: Finley_Y2H.
For a further assay, the target named is LTV1. Conditions: MAPPIT configuration: N-N; pair source set: screen_1.
The target of another assay is Lcp1. Conditions: MAPPIT configuration: N-N; pair source set: DPIM.
In a further assay the target is Jheh2. Conditions: MAPPIT configuration: N-N; pair source set: Lit-BS-16.
The target of a further assay is Kaz. The following applies: MAPPIT configuration: N-N; pair source set: Curagen_low_conf.
The target in another assay is Pfdn2. The following applies: MAPPIT configuration: N-N; pair source set: Lit-BM-16.
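Further: HEK293T cells with Epo stimulation, STAT-responsive firefly luciferase reporter, fold induction versus unstimulated cells divided by the larger fold induction of two negative controls lacking either bait or prey.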

B1: p38b (protein)
chain: MSRKMAKFYKLDINRTEWEIPETYQNLQPVGQGAYGQVCKAVVRGTSTKVAIKKLARPFQSAVHAKRTYRELRLLKHMDHENVIGLLDVFHPGQPADSLDQFQQVYMVTHLMDADLNNIIRTQKLSDDHVQFLVYQILRGLKYIHSAGVIHRDLKPSNIAVNEDCELRILDFGLARPAESEMTGYVATRWYRAPEIMLNWMHYNQTADIWSVGCIMAELLTGRTLFPGTDHIHQLNLIMEVLGTPADEFMSRISSESARNYIRSLPVMPRRNFRDIFRGANPLAIDLLEKMLELDADKRITAEQALAHPYMEKYHDPTDEQTAALYDQSFEENELPVEKWREMVFSEVTAFKPTAAFAELLPKEQ
Regarding B1, in the assay with MAPk-Ak2, the MAPPIT interaction score is 1.93 (inactive).

B2: Lac (protein)
chain: MWRPSISNCVWSTLLLAIFVQQTLAQRTPTISYITQEQIKDIGGTVEFDCSVQYAKEYNVLFLKTDSDPVFLSTGSTLVIKDSRFSLRYDPNSSTYKLQIKDIQETDAGTYTCQVVISTVHKVSAEVKLSVRRPPVISDNSTQSVVASEGSEVQMECYASGYPTPTITWRRENNAILPTDSATYVGNTLRIKSVKKEDRGTYYCVADNGVSKGDRRNINVEVEFAPVITVPRPRLGQALQYDMDLECHIEAYPPPAIVWTKDDIQLANNQHYSISHFATADEYTDSTLRVITVEKRQYGDYVCKATNRFGEAEARVNLFETIIPVCPPACGQAYIAGAEDVSATSFALVGILAALLFAR
In the case of B2, the MAPPIT interaction score in the assay with Lac (MAPPIT configuration: N-C) was -0.593 (inactive); in the assay with Lac (MAPPIT configuration: N-N), -0.017 (inactive).

B3: prod (protein)
chain: MEKVEAVTVSNVDPYRRILNKVVSQLLLDKGAGQASNHSLETLTQMLQALIWEIGNSAHNYCELSGRTMPTVGDVSLALINMGISISNLDPYMRKETHVPIPLPPQQTQQRPLSLLQAGIKAPHPHYVPSYFPPMPDPHAYIRTPTHKQPVTEYEAIREKAACQKRDIEKALTKFLCKTTETNNLFPTEDNMFPLIACKPAFPPYAAALNPTDQVFDFEELEYHYLVANRTEDEPSKDDGEEGDSENEEMDGDKSKEEKPELDIKPNSNTNKAILENPNIDNPYLRAATLPKRSKNCPTPGTMPSRSLATTAPTIRTPSTLEITKTNL
Consider B3, for which the figures for the MAPPIT interaction score with Lmpt, in the assay with Pen and with lwr were 2.19 (inactive), 0.326 (inactive) and -0.147 (inactive), respectively.

B4: CG33108 (protein)
chain: MSNISSVAPPPPPPPMIVTPSTPATTKERPVGDNITTDECTWACEYPEVQKGCYLSRVCQYTPPKHCQYYSVNSIVQVGPTCGLVALSMLLGGSPTADDLLKDAIDQEYTLNGELFSAQYLFELTRKHMPGPAACQLHVGPLDCKKVKELLKAGGCLLVPYDADVNHAPCVKNGHRAHWALIVGYLVDTQDRFYVLARHGKSRNLAVWPLDTLSQSNENLKEFAQPKGYPDDEFLLPPGGIGGSLGLNERCILVNGLPKQVIHVRWS
On to B4, for which the MAPPIT interaction score with LRR (MAPPIT configuration: N-C) was 1.24 (inactive); with LRR (MAPPIT configuration: N-N), -0.128 (inactive).

B5: rswl (protein)
chain: MLKHFARWRLGSQLLKGCAAPVRQASKTSSAENLIAGTEEPQKKFVNPFSQPAPALSNDTISENKEERDKRLKVLQLEADIAHQEGRRVPSLEFFKDHHWEHVLTLPTKSARIKYFGYLWQIEMKKEADQRKKAERAKEAERRVAEMRKEREENTHIIYGLGHTSLFLRIYDTTINHWQNNRLTRAMQFAPKMVLDCSYDEHMNNREATYAAKQLMMCFAENRMNDEPFDLHYCNTQMDSRCMQSLQRYIPTMHNPEFPINLHSKCFTELFPKQNLVYLTPHCREDLVTYNPDDIYIVGAMVDTMNNEPLSLAKAKRLGLRMARLPLDRYLQWGSGSGKSLTLNQMINIMLDLKKTGDWDTALKHVPRRKVVQNEFQPRREKDHWSTGTRARKLNMRIDHLFDFDENRRQATSYATPQNVRQRREGLEFQLDTWATGKQKKKQRQN
On to B5, for which the MAPPIT interaction score with Jupiter was 0.211 (inactive).

B6: Clp (protein)
chain: MDILLANVSGLQFKAERDLIEQVGAIPLPFYGMDKSIAAVCNFITRNGQECDKGSACPFRHIRGDRTIVCKHWLRGLCKKGDQCEFLHEYDMTKMPECYFYSRFNACHNKECPFLHIDPQSKVKDCPWYKRGFCRHGPHCRHQHLRRVLCMDYLAGFCPEGPSCKHMHPHFELPPLAELGKDQLHKKLPTCHYCGELGHKANSCKQYVGSLEHRNNINAMDHSGGHSGGYSGHSGHIEGADDMQSNHHSQPHGPGFVKVPTPLEEITCYKCGNKGHYANKCPKGHLAFLSNQHSHK
Turning to B6, the MAPPIT interaction score with Jupiter is -0.085 (inactive).

B7: grp (protein)
chain: MAATLTEAGTGPAATREFVEGWTLAQTLGEGAYGEVKLLINRQTGEAVAMKMVDLKKHPDAANSVRKEVCIQKMLQDKHILRFFGKRSQGSVEYIFLEYAAGGELFDRIEPDVGMPQHEAQRYFTQLLSGLNYLHQRGIAHRDLKPENLLLDEHDNVKISDFGMATMFRCKGKERLLDKRCGTLPYVAPEVLQKAYHAQPADLWSCGVILVTMLAGELPWDQPSTNCTEFTNWRDNDHWQLQTPWSKLDTLAISLLRKLLATSPGTRLTLEKTLDHKWCNMQFADNERSYDLVDSAAALEICSPKAKRQRLQSSAHLSNGLDDSISRNYCSQPMPTMRSDDDFNVRLGSGRSKEDGGDRQTLAQEARLSYSFSQPALLDDLLLATQMNQTQNASQNYFQRLVRRMTRFFVTTRWDDTIKRLVGTIERLGGYTCKFGDDGVVTVSTVDRNKLRLVFKAHIIEMDGKILVDCRLSKGCGLEFKRRFIKIKNALEDIVLKGPTTWPIAIATNSVP
Consider B7, for which, in the assay with MED15, the MAPPIT interaction score is 2.02 (inactive).

B8: bys (protein)
chain: MGKPKKANVATIKNVNLEKQITEGRVAKNKNKDKVKLRAEESANIDARSSQKILAAAKLQQLELDEENFPSLVTVKKVNFSLNDGHVKEDEEVNETDLMADLDMDEDDVAAFERFQQPAQEGKRTLHLSKMIMQKIQEKEADIHTKISDEGSLKIEEIDPKVKEMYEGVRDVLKRYRSGKIPKAFKIIPKLRNWEQILFITEPHNWSAAAMFQGTRIFCSVLSQAMAQRFYNLVLLPRVRDDLCEYKKLNMHLYNALKRALFKPAAFMKGIILPLLEGGDCTLREAIIFGSVVARSSIPVLHSSACLLKICEMAYSGANSIFIRYFLDKRYALPYRVVDAAVFHFLRFENDKRELPVLWHQSLLTFAQRYKNDISSEQRDALLQLLKKKSHFKITPDVRRELQAASCRDVEMMETDNGLAGQPAKMYTDADVEYEG
With B8, in the assay with LTV1, the MAPPIT interaction score is 1.68 (inactive).

B9: B52 (protein)
chain: MVGSRVYVGGLPYGVRERDLERFFKGYGRTRDILIKNGYGFVEFEDYRDADDAVYELNGKELLGERVVVEPARGTARGSNRDRYDDRYGGRRGGGGGRYNEKNKNSRSSSRYGPPLRTEYRLIVENLSSRVSWQDLKDYMRQAGEVTYADAHKQRRNEGVVEFASLSDMKTAIEKLDDTELNGRRIHLVEDRRGGRSGGGGGSGRGRSRSSSSRSRSRSRRRSRSRRSSHSRSKSRSRSKSRGGRSKSKSPVKSRSRSRSRSNKSRDVSKSKSKSHSRTRSRSPKRERDSRSRSRSVSKRESRSRSRSKSIHRDSRSRPPTVSFKSSFYKFTTMPFFCSDRSASAENKSRSRSRSRSASPKNGNASPDRNNESMDD
Consider B9, for which the MAPPIT interaction score with Lcp1 was -0.142 (inactive).

B10: Srp68 (protein)
chain: MVVQEDNPNTGDVQEKTETAPVAEPSKIFTVEILHMIKDAQQQHGLRHGDFQRYRGYCSRRIRRLRKALKYPQGDKRHFKRRDVTIGQLTGKKADERFIHIPLICAERAWAYAMQLKQESNTEPRKRFHLVNKLRRACFYALQLQELCNTEAFDARTKLECEAYVAWMHGTLHFELQLWKTAGEHLKRAQVVYENLGKALPEDEQELYRAKVNEFTPNLRYCAYNISGGASGGKIDEILELRAQGVLENLDVLVSQTKTESSEGLQTIDWRGRKVTVRPEKVRLFLLSAQELDKSLAKTTKQDAKIELIERILMDCKDAIQAVRDEIKQDPKLRSLTTGQTVSGVQYLLAYLSYIRHSRTLQRNLCLVEQAKLNFYDPNLQSQQNVGDGKRVRPQDLARLYEIILQNVTEMQQINGLEDDATYQSEVENLAITFKAFRCYYIALTLIDIKKWKEAVALYERASNYATEALKGKSSPEFQLQEELKKVVSAIDGCKFSAHAYSVLEDDNSEESGTTTKSQKTTKPLYERLSLYKEDQSLHTKAPNVFKLTPDMEPIPCKPIFFDLAMTYVELPSLEGKLESPGKKGASITGFVKGFLGWGGGGNK
Consider B10, for which the MAPPIT interaction score in the assay with Jheh2 is -0.0601 (inactive).

B11: Cpn (protein)
chain: MEPGTIPSPVSAPVAAPVTPSAVAAPVQVVSPAAVAPAPAAPIAVTPVAPPPTLASVQPATVTIPAPAPIAAASVAPVASVAPPVVAAPTPPAASPVSTPPVAVAQIPVAVSAPVAPPVAATPTPVAPIPVAAPVIATPPVAASAPTPAAVTPVVSPVIATPPVVPANTTVPVAAPVAAVPAAVPVVAPVLAPAVAPAVAPVVAETPAPPPVAEIPVATIPECVAPLIPEVSVVATKPLAAAEPVVVAPPATETPVVAPAAASPHVSVAPAVETAVVAPVSASTEPPVAAATLTTAPETPALAPVVAESQVAANTVVATPPTPAPEPETIAPPVVAETPEVASVAVAETTPPVVPPVAAESIPAPVVATTPVPATLAVTDPDVTASAVPELPPVIAPSPVPSAVAETPVDLAPPVLPPVAAEPVPAVVAEETPETPAPASAPVTIAALDIPEVAPVIAAPSDAPAEAPSAAAPIVSTPPTTASVPETTAPPAAVPTEPIDVSVLSEAAIETPVAPPVEVTTEVAVADVAPPEAAADLIIEPVEPPAPIPDLLEQTTSVPAVEAAESTSSPIPETSLPPPNEAVASPEVAVAPITAPEPIPEPEPSLATPTEPIPVEAPVVIQEAVDAVEVPVTETSTSIPETTVEYPVAEKVLDPAITEAPVTTQEPDVANINDGAPATEITTPAVEIVTAAAEVSDTAIPLIDPPVPQEIAVAEIPETETKPAEVIVEQSTIPIEAPVPEVSKYAEPVISEAPAAEVPITAGDNPDNTSVGISEVVPTIAEKAVEEVPTSEIPEQSSSPSDSVPVAKITPLLRDLQTTDVSLLAIAATLDAIGEKLKDQKARNQQVMDRLCEIEKILGPPKSN
For B11, in the assay with Kaz, the MAPPIT interaction score was 0.293 (inactive).

B12: Pfdn5 (protein)
chain: MAATPSAPAKSEMIDLTKLSPEQLIQIKQEFEQEITNVQDSLSTLHGCQAKYAGSKEALGTFQPNWENRQILVPLTSSMYVPGRVKDLNRFVIDIGTGYYIEKDLEGSKDYFKRRVEYVQEQIEKIEKIHLQKTRFYNSVMSVLEMKQAAAAKLQSQQQSQPAVTQSS
B12: the MAPPIT interaction score in the assay with Jupiter was -0.0979 (inactive); with Pfdn2 it was 5.87 (active).
